# Out of some 39,000 compounds screened, about 500 (1.3%) were called active. Shown is part of a subset that was picked to be rich in actives.
# System: S. aureus RN4220
# Test: growth inhibition call (relative growth <= 0.2)
# Conditions: 50 µM
row,SMILES,growth inhibition call
1,C[C@@H]1CN([C@@H](C)CO)C(=O)c2cc(-c3cccc(C(=O)N(C)C)c3)cnc2O[C@H]1CN(C)S(=O)(=O)c1ccc(F)cc1,inactive
2,C[C@H]1CC/C=C\[C@H]2O[C@@]34C=CCN(c5ccc6ccccc6c5)C(=O)[C@H]3N(CCCO)C(=O)[C@@H]4[C@@H]2C(=O)O1,inactive
3,C[C@@H]1CCCCO[C@@H](CN(C)C(=O)CCC(F)(F)F)[C@@H](C)CN([C@H](C)CO)C(=O)c2cc(NC(=O)NC3CCCCC3)ccc2O1,inactive
4,CO[C@@H]1CN(C)C(=O)c2ccc(NS(=O)(=O)CC(F)(F)F)cc2OC[C@@H](C)N(C(=O)c2ccc3c(c2)OCO3)C[C@H]1C,inactive
5,C[C@@H](O)[C@H]1C(=O)N2C(C(=O)O)=C(SCCNC=N)C[C@H]12,inactive
6,Cc1ccccc1S(=O)(=O)N1[C@@H]2c3cccc(=O)n3C[C@H]1[C@H](CO)[C@H]2C(=O)N1CCOCC1,inactive
7,C[C@H](CO)N1C[C@H](C)[C@H](CN(C)C(=O)Cc2cccnc2)Oc2cc(-c3cncnc3)ccc2S1(=O)=O,inactive
8,C[C@@H]1CCCCO[C@H](CN(C)CC2CC2)[C@H](C)CN([C@H](C)CO)C(=O)c2cc(NC(=O)Nc3ccc(C(F)(F)F)cc3)ccc2O1,active
9,CO[C@H](CN(C)C(=O)Nc1ccc(C(F)(F)F)cc1)[C@H](C)CN(Cc1ccccc1Cl)[C@@H](C)CO,inactive
10,C[C@@H]1CCCCO[C@@H](CN(C)C(=O)Nc2ccc(C(F)(F)F)cc2)[C@H](C)CN([C@H](C)CO)C(=O)c2cc(NS(=O)(=O)c3cn(C)cn3)ccc2O1,inactive
11,COc1cc(CN2CCC(C(=O)N[C@@H](c3ccc(F)cc3)c3ccc4ccccc4n3)CC2)cc(OC)c1,inactive
12,Oc1ccc(C=Cc2cc(O)cc(O)c2)cc1,inactive
13,CC(C)[Si](C#CCCCC#N)(O[C@H](c1ccccc1)c1cn(Cc2cccc(Cl)c2)nn1)C(C)C,active
14,C[C@H]1CN([C@@H](C)CO)C(=O)c2cc(NC(=O)CCN3CCOCC3)ccc2O[C@H]1CN(C)CC1CCCCC1,inactive
15,COc1ccc(S(=O)(=O)N[C@H]2CC[C@H](CCNC(=O)CN3CCOCC3)O[C@@H]2CO)cc1,inactive
16,O=C(C[C@@H]1CC[C@H]2[C@@H](COC[C@H](O)CN2S(=O)(=O)c2ccc(Cl)cc2)O1)NCC1CCCCC1,inactive
17,Cn1cnc(CCNC(=O)C[C@@H]2CC[C@H]3[C@@H](COC[C@@H](O)CN3C(=O)Nc3ccc(Cl)cc3)O2)c1,inactive
18,O=C(C[C@H]1CC[C@@H]2[C@H](COC[C@@H](O)CN2C(=O)Nc2ccc(C(F)(F)F)cc2)O1)NCc1ccncn1,inactive
19,Cc1ccc(C(=O)Oc2ccc(/C=N/c3cccs3)cc2)cc1,inactive
20,Cc1noc(C[C@@H]2C[C@@H]3CN(S(C)(=O)=O)C[C@@H]3O2)n1,inactive
21,Cc1ccc(-c2noc([C@H](C)c3ccc(CC(C)C)cc3)n2)cc1,inactive
22,Clc1ccc(C(c2ccc(Cl)cc2)[n+]2ccn(C[C@@H](OCc3ccc(Cl)cc3Cl)c3ccc(Cl)cc3Cl)c2)cc1,inactive

row,SMILES,growth inhibition call
1,COCC(=O)Nc1ccc2c(c1)C(=O)N(C)C[C@@H](OC)[C@H](C)CN(Cc1ccccc1OC)[C@@H](C)CO2,inactive
2,COc1cccc(C#Cc2cnc3c(c2)C(=O)N([C@@H](C)CO)C[C@H](C)[C@@H](CN(C)C(=O)C2CCOCC2)O3)c1,inactive
3,O=C(CCCCCC(=O)Nc1ccccc1O)N/N=C/C[P+](c1ccccc1)(c1ccccc1)c1ccccc1,inactive
4,O=P(O)(O)CN(CCN(CP(=O)(O)O)CP(=O)(O)O)CP(=O)(O)O,inactive
5,CC1(C)[C@@H](OC(=O)CCC(=O)O)CC[C@]2(C)[C@H]3C(=O)C=C4[C@@H]5C[C@@](C)(C(=O)O)CC[C@]5(C)CC[C@@]4(C)[C@]3(C)CC[C@@H]12,inactive
6,COc1ccc(NC(=O)Nc2ccc3c(c2)C(=O)N([C@@H](C)CO)C[C@@H](C)[C@@H](CN(C)S(=O)(=O)c2cn(C)cn2)O3)cc1,inactive
7,O=[N+]([O-])c1cncn1CCN1CCOCC1,inactive
8,Cc1c(-c2c(-c3ccc(F)o3)sc3ncnc(O[C@H](Cc4ccccc4OCc4ccnn4CC(F)(F)F)C(=O)O)c23)ccc(OCCN2CCN(C)CC2)c1Cl,active
9,COc1ccccc1CNC(=O)C[C@@H]1CC[C@@H]2[C@H](COC[C@@H](O)CN2C(=O)Nc2ccc(Cl)cc2)O1,active
10,COc1ccc(S(=O)(=O)Nc2ccc3c(c2)CC(=O)N([C@H](C)CO)C[C@H](C)[C@H](CN(C)Cc2ccc(Cl)c(Cl)c2)O3)cc1,inactive
11,Cc1ccc(Sc2c(-c3ccccc3)nc3sccn23)cc1,inactive
12,COc1cccc(NC(=O)N2C[C@H](O)COC[C@@H]3O[C@H](CC(=O)NCCCN4CCOCC4)CC[C@H]32)c1,inactive
13,COc1ccc2c3c([nH]c2c1)[C@@H](CO)N(C[C@]13CCN(CC1)Cc1ccc(cc1)F)C(=O)Nc1ccc(cc1)F,active
14,CCCN(C)C[C@H]1OCCCC[C@@H](C)Oc2ccc(NC(=O)Nc3ccc(F)cc3)cc2C(=O)N([C@@H](C)CO)C[C@H]1C,active
15,CO[C@H](CN(C)C(=O)C1CCOCC1)[C@@H](C)CN(C(=O)Nc1ccc(C(F)(F)F)cc1)[C@H](C)CO,active
16,CN(C)c1ccc(O)c2c1C[C@H]1C[C@H]3[C@H](N(C)C)C(=O)[C@@H](C(N)=O)C(=O)[C@@]3(O)C(=O)[C@H]1C2=O,active
17,O=C(C[C@@H]1CC[C@@H]2[C@H](COC[C@@H](O)CN2C(=O)Nc2cccc(Cl)c2)O1)NCc1ccccc1F,active
18,COc1ccc(CN(C)C[C@@H]2OCCCC[C@@H](C)Oc3ccc(NC(=O)Nc4ccc(C(F)(F)F)cc4)cc3C(=O)N([C@@H](C)CO)C[C@@H]2C)cc1,inactive
19,COC1C=COC2(C)Oc3c(C)c(O)c4c(O)c(c(C=NN5CCN(C)CC5)c(O)c4c3C2=O)NC(=O)C(C)=CC=CC(C)C(O)C(C)C(O)C(C)C(OC(C)=O)C1C (stereo not drawn),inactive
20,C[C@@H](O)COC[C@H]1O[C@@H]2O[C@H]3[C@H](O)[C@@H](O)[C@@H](O[C@H]4[C@H](O)[C@@H](O)[C@@H](O[C@H]5[C@H](O)[C@@H](O)[C@@H](O[C@H]6[C@H](O)[C@@H](O)[C@@H](O[C@H]7[C@H](O)[C@@H](O)[C@@H](O[C@H]8[C@H](O)[C@@H](O)[C@@H](O[C@H]1[C@H](O)[C@H]2O)O[C@@H]8COC[C@@H](C)O)O[C@@H]7COC[C@@H](C)O)O[C@@H]6COC[C@@H](C)O)O[C@@H]5COC[C@@H](C)O)O[C@@H]4COC[C@@H](C)O)O[C@@H]3COC[C@@H](C)O,inactive
21,CO[C@@H]1CN(C)C(=O)c2cc(NS(=O)(=O)CC(F)(F)F)ccc2OC[C@H](C)N(Cc2ccccn2)C[C@H]1C,inactive

# Reference: the antibiotic and cytotoxicity screens of Wong et al. (2023)
